Shown are actives, neighbours in structure and some others; about 9.3% of the full set was active somewhere.
NADH enzymes: blocks coupling enzymes of NAD/NADH assays; coupled PK/LDH NADH assays, four targets; IC50, µM (highest dose often 10 µM), for inactives: at the highest dose inhibition; hit rate 0.02% among 65,000; AID 774;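 active means single-dose screening hits from any of four coupled enzyme assays that gave an IC50 when retested across doses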;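 further: the DPM-DC format reads NADH fluorescence rather than 340 nm absorbance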
Fluor 339 460: intrinsic fluorescence of library compounds, ex339/em460 – biochemical, MLSMR library, data from DPM-DC assay, artefact control, profiling panel; AID 709; compound autofluorescence, ex339/em460 nm, NADH buffer; active compounds read high; 1 = no-compound wells, NADH background; fluorescence fold increase at 10 µM; hit rate 5.5% among 65,000;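 active means at 10 µM, mean starting fluorescence two-fold or more over control wells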;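 further: signal is the first read of a kinetic run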
M1 agonist: activates the M1 muscarinic receptor; B-score at 10 µM; AID 626; hit rate 3% among 64,000; CHO-M1 cells, Fluo-4 calcium fluorescence, agonist mode; active compounds read high;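 active means fluorescence rise, raw or as B-score row- and column-corrected plate score, outside the 99.7% band of its plate's samples, either direction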
M1 antagonist: blocks the rat M1 muscarinic receptor response to acetylcholine | hit rate 3.4% among 64,000 | CHO-M1 cells, Fluo-4 calcium, ACh EC80 antagonist mode; active compounds read low | B-score at 10 µM | P08482;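 active means calcium fluorescence response, raw or row-and-column corrected B-score, differing from the plate sample mean either way at a set confidence level, mostly lower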
Target sequence (P08482 whole entry, looked up): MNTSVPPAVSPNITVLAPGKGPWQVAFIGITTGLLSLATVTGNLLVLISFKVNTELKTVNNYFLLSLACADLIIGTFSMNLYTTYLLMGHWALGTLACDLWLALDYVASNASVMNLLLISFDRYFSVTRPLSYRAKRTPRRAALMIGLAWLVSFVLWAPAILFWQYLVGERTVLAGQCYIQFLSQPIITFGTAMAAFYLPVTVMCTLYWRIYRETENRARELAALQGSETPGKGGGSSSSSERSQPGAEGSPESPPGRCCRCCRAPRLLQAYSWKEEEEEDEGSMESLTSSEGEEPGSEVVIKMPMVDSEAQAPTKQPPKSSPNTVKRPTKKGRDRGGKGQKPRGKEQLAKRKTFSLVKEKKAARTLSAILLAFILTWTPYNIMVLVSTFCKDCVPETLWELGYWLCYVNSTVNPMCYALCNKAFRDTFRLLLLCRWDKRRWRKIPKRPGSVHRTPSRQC
A340 absorber: compounds absorbing at 340 nm. compound absorbance at 340 nm, fold over control. fold change at 10 µM. 65,000 tested, under 10 active. AID 708;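 active means at 10 µM dose, initial 340 nm absorbance at least 2 fold that of control wells; inactive means change under 2 fold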;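 further: initial absorbance extrapolated from kinetic A340 decline of NADH oxidation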
Htt clearance: mutant huntingtin protein clearance; inhibition, % at 1.5 µM; hit rate 0.42% among 47,000; HeLa Exon1htt(103Q)mCFP, aggregate imaging; zero = plate's median compound well;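 active means inhibition of aggregate fluorescence above about 70%, also judged a hit by eye on the cell image, limit read from the data, passing the limit was not always enough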;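 further: cells exposed to compound for three days before fixation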
M1 antag confirm: M1 muscarinic receptor (rat) antagonism, confirmed; shares compounds with M1 antagonist; CHO-M1 cells, Fluo-4 calcium, ACh EC80 antagonism; active compounds read low; calcium response (max-min fluorescence) at 10 µM; hit rate 43% among 1,700; AID 677;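 active means calcium response below the same-plate mean of wells given acetylcholine alone at its 80%-effect dose, minus 3 SD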;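 further: raw fluorescence intensity difference in arbitrary instrument units and not normalized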
mGluR4 antag: mGluR4 (human) activity, M1 antagonist secondary assay; shares compounds with M1 antagonist; CHO-mGluR4 calcium flux, Fluo-4 fluorescence, glutamate EC80; active compounds read low; fluorescence response (max-min) at 10 µM; hit rate 0.9% among 1,700; AID 678;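 active means fluorescence response below the plate's average for near-maximal glutamate wells, less 3 SD of those wells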;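 further: raw unnormalized fluorescence span taken in the window right after glutamate addition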
An asterisk follows results filed as active; ? = inconclusive; nt = no result shown.

SMILES	NADH enzymes	Fluor 339 460	M1 agonist	M1 antagonist	A340 absorber	Htt clearance	M1 antag confirm	mGluR4 antag
CCN(CC)CCCNC(=O)c1c(O)c2c([nH]c1=O)CCCC2	5%	0.99	-1	-0.61	0.99	nt	nt	nt
CCOC(=O)N1CCN(C(=O)CN(c2ccc(Oc3ccccc3)cc2)S(C)(=O)=O)CC1	4%	1.1	-1.9	-0.18	1.1	nt	nt	nt
CCOc1ccc(Cn2nnc(C(=O)NCc3ccc(OC)cc3)c2N)cc1	3%	1	0.35	-1.6*	0.99	1	620	228
CCOC(=O)CSC1=C(C#N)C(c2ccccc2Cl)C(C(=O)OC)C(=O)N1 (configuration not stated)	8%	1.1	0.061	-1.3	1.1	24	nt	nt
O=C(CSc1nnc(-c2cccs2)n1-c1ccccc1)N1CCc2ccccc21	5%	1.1	0.15	-3*	1	21	457	205
O=C(O)c1ccc(NC(=O)C2CC=CCC2C(=O)O)cc1 (configuration not stated)	2%	1.1	-0.07	-7.2*	1	19	644	244
Cc1ccc(N=C2SCCCN2C(=O)c2ccco2)cc1Cl	4%	1.1	-0.32	-1.9*	1	nt	532*	240
CN(C)CCCN1c2ccccc2Sc2ccc(C(F)(F)F)cc21	4%	1.1	-0.94	-15*	0.99	nt	24*	273
c1cncc(Nc2nc(-c3cccs3)cs2)c1	3%	1.1	-1.4	0.26	1	nt	nt	nt
COc1ccc(OC)c(S(=O)(=O)NCCc2ccccc2)c1	6%	1.1	1.1	0.14	1	31	nt	nt
CCC(c1nnnn1Cc1ccco1)N(CCN1CCOCC1)Cc1cc2cc(C)ccc2[nH]c1=O (configuration not stated)	5%	1.2	0.22	-0.75	1.1	21	nt	nt
CCCOc1ccccc1Nc1nnc(C)c(=O)[nH]1	8%	1.1	-0.2	-0.28	1	nt	nt	nt
Cc1oc(-c2ccccc2F)nc1CN1CCC(C(=O)NCc2ccco2)CC1	3%	1.1	0.47	-3.7*	1.1	33	566	219
Cc1ccccc1S(=O)(=O)Cc1ccc(C(=O)NCCCOC(C)C)o1	6%	1.1	-0.84	-0.58	0.98	nt	nt	nt
COCC(=O)N(Cc1cc2ccccc2[nH]c1=O)c1ccc(OC)cc1	3%	1.2	-0.26	-0.053	1	nt	nt	nt
Cc1c(C(=O)OCCN2CCCCC2)oc2ccccc12	5%	1.1	0.61	-10*	0.98	22	13*	226
O=C(CCCc1nc(-c2ccc(Cl)cc2)no1)Nc1cccnc1	8%	1	1.4	-2.7*	0.99	-45	528*	214
COc1ccc(C)cc1Cn1c(S(C)(=O)=O)nc2ccccc21	3%	1.1	0.21	0.1	1.1	nt	nt	nt
C/C(N)=C(/C#N)C(=O)CSc1nnc(COc2cc(C)ccc2C)o1	nt	nt	nt	nt	nt	64	nt	nt
O=C1C(Cc2ccccc2)NC(=S)N1c1ccccc1 (configuration not stated)	nt	nt	nt	nt	nt	-7	nt	nt
CC(C)=CC/C=C1\CCC(C(=O)O)C(C(=O)O)C1 (configuration not stated)	3%	1	-0.14	-14*	0.99	nt	671	227
COc1cc(C(=O)N(Cc2ccccn2)CC2CCCO2)cc(OC)c1OC (configuration not stated)	6%	1.1	-0.56	0.71	0.99	nt	nt	nt
O=C(NCC(=O)N(Cc1ccc(F)cc1)C(C(=O)NC1CCCC1)c1ccco1)c1ccco1 (configuration not stated)	7%	1.1	1.1	0.61	0.99	29	nt	nt
O=C(Cn1c(=O)oc2ccccc21)N1CCCCC1	3%	1.1	0.68	-0.61	1	nt	nt	nt
Nc1nc2ccccc2n1/N=C/c1ccc(Br)cc1	3%	1	-1	-6.7*	1	nt	707	220
SMILES	NADH enzymes	Fluor 339 460	M1 agonist	M1 antagonist	A340 absorber	Htt clearance	M1 antag confirm	mGluR4 antag
CC1CCN(CCc2nc3cc(NS(=O)(=O)c4ccc(F)cc4)ccc3n2C)CC1	2%	1.1	-0.1	-4*	0.99	-6	405*	267
Brc1cnc(N2CCCC2)nc1N1CCOCC1	6%	1.1	0.21	0.011	1	-46	nt	nt
Cc1nn(C)c(C)c1S(=O)(=O)N1CCCC(C(=O)N2CCN(c3ccccc3)CC2)C1 (configuration not stated)	3%	1.1	-0.74	-2.3*	1	58	617	257
COc1ccc(C(=O)N2CCN(C(=O)Cc3ccccc3)CC2)cc1OC	4%	1.1	-0.56	-3.7*	1	nt	519	181
c1ccc2[nH]c(N3CCOCC3)nc2c1	5%	1	-0.47	0.3	1	nt	nt	nt
CCOCCCn1c(=N)c(C(=O)NCc2ccc3c(c2)OCO3)cc2c(=O)n3ccccc3nc21	4%	1.5	-0.15	-2.7*	1.1	15	438	226
COc1ccccc1S(=O)Cc1ccc(C(=O)NCCc2ccc(Cl)cc2)o1 (configuration not stated)	3%	1	2.4	-3.2*	1	nt	545	193
O=C(CN1CCC(O)CC1)N1c2ccccc2C=Cc2ccccc21	0%	1.1	-0.47	-5.6*	1.1	nt	243*	223
Cc1cc(C)c2c(CN3CCN(Cc4ccc5c(c4)OCO5)CC3)cc(=O)oc2c1C	8%	1.1	0.075	-6.2*	1	nt	376*	256
O=C1CC(SCCO)C(=O)N1c1ccc(Oc2ccccc2)cc1 (configuration not stated)	6%	1.1	0.02	-2.7*	1	-25	597	252
CCOCCCNc1nc(=S)[nH]c2cc(OC)c(OC)cc12	7%	1.2	-0.34	-2.9*	1.1	24	550	206
Cn1c(CCN2CCN(c3ccccc3)CC2)nc2cc(NC(=O)c3ccco3)ccc21	2%	1.1	0.59	-5.5*	0.98	54	125*	203
COc1ccc(OCc2nnc(SC(C)C(=O)Nc3nccs3)n2-c2ccccc2)cc1 (configuration not stated)	3%	1.1	-0.6	0.74	1	?	nt	nt
O=C(Cn1ccc2ccccc2c1=O)NCCC(=O)NC1CCN(Cc2ccccc2)CC1	3%	1.1	-0.032	-0.47	1	-26	nt	nt
C=C(C)Cn1c(CCCNC(=O)CCC)nc2ccccc21	3%	1.1	0.0018	-0.91	1	nt	nt	nt
COC(=O)C1CCN(C(=O)c2sc3nc(-c4ccc(F)cc4)cn3c2C)CC1	3%	1	-1.2	0.0063	0.97	6	nt	nt
COc1ccc(Cl)c(Cn2c(NCCCO)nc3c2c(=O)n(C)c(=O)n3C)c1	9%	1.1	1.7	0.51	0.97	-21	nt	nt
Cc1ccc2[nH]c3c(c2c1)CN(C(=O)CN1CCN(c2ccccn2)CC1)CC3	4%	1.1	8.1	0.71	1	nt	nt	nt
Cn1c(C(=O)NCCN2CCCCCC2)cc2c(=O)n(C)c3ccccc3c21	7%	1.7	1.7	-3.7*	1.1	-59	430*	209
Cn1c(SCc2ccc(Br)cc2)nnc1-c1cccs1	4%	1.1	0.4	-4.4*	1	nt	526	204
CC1CCN(C(=O)c2cc(F)c(F)cc2Cl)CC1	nt	nt	nt	nt	nt	5	nt	nt

Screens deposited in PubChem BioAssay by several laboratories.
